# Test results reported in PubChem BioAssay AID602282 (Johns Hopkins Ion Channel Center, 2012).
# Out of some 1,100 compounds screened, about 1,000 (91%) were called active.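 Rule for the calls: active = inhibition above 3 SD of the buffer control wells (cut at about 41% in these data); inactive = the rest.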 The set was probably picked from earlier hits. These entries were drawn from the full list.
# Test: inhibition of M3R-evoked calcium signal on retest – cell-based, HEK293 M3R/RGS4 inducible, calcium flux, duplicate, RGS4 activator project, confirmation (AID 602282);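 note: signal is the integrated peak-minus-minimum Fluo4 fluorescence over baseline ratio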
# Conditions: carbachol calcium flux Fluo4, at 10 µM, stronger effect = higher value
row,SMILES,inhibition
1,C=CC12CN(C)[C@@H]3C4CO[C@H](C[C@H]41)[C@]1(C(=O)Nc4ccccc41)[C@@H]32 (some centres not stated),84% (active)
2,CC(C)Oc1cccc(C(=O)C2CCCN(C3CCOCC3)C2)c1 (configuration not stated),42.5% (active)
